In PubChem BioAssay (Tox21):
Results filed as inconclusive are left out. A call without a number means that no potency is given here. The source made the active and inactive calls. Unless noted, calls come from the whole dose curve; as a rule, active = well fitted curve in the direction sought with a large enough effect in the repeat runs; inconclusive = weak or mixed curves; inactive = flat fitted curve, though single readings scatter.

Tests used:
[1] = qHTS assay to test for compound auto fluorescence at 535 nm (green) in HEK293 cells (AID 720680)
[2] = qHTS assay to test for compound auto fluorescence at 460 nm (blue) in HEK293 cell free culture (AID 720681)
Method in brief: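 Test compounds were pinned into cell-free culture medium (DMEM with 10% FBS) and fluorescence was read directly at Ex/Em 405/460 nm. Signals were expressed as fluorescence equivalents of triamterene, with DMSO vehicle as control.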

[3] = qHTS assay to test for compound auto fluorescence at 535 nm (green) in HEK293 cell free culture (AID 720682)
Method in brief: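 Steps: dispense DMEM/10% FBS into empty wells; pin in compound or DMSO; measure fluorescence at 485/535 nm. Values are fluorescein equivalents.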

[4] = qHTS assay to test for compound auto fluorescence at 590 nm (red) in HEK293 cell free culture (AID 720683)
Method in brief: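 Tox21 10K library compounds were pinned into cell-free DMEM with 10% FBS and fluorescence was read at excitation 540 nm. Activity is expressed as Rose Bengal sodium equivalency.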

[5] = qHTS assay to test for compound auto fluorescence at 590 nm (red) in HepG2 cell free culture (AID 720684)
Method in brief: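 Ex 540 / Em 590 nm read of compound in cell-free MEM (10% FBS). Rose Bengal sodium reference.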

[6] = qHTS assay to test for compound auto fluorescence at 460 nm (blue) in HepG2 cell free culture (AID 720685)
Method in brief: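 Cell-free plates of MEM plus 10% FBS received 23 nL compound or DMSO vehicle; blue-channel (405/460 nm) intensity scored against triamterene as reference fluorophore.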

[7] = qHTS assay to test for compound auto fluorescence at 535 nm (green) in HepG2 cell free culture (AID 720686)
[8] = qHTS assay to test for compound auto fluorescence at 460 nm (blue) in HepG2 cells (AID 720687)
Method in brief: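 Cells (2,000/well in MEM with 10% FBS) attached overnight at 37 C, then were exposed to compound or DMSO for 1 hr at 37 C, 5% CO2. Fluorescence read at Ex/Em 405/460 nm, expressed as triamterene-equivalent signal.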

[9] = target: Glucocorticoid receptor (Homo sapiens) (UniProt P04150); assay: qHTS assay to identify small molecule agonists of the glucocorticoid receptor (GR) signaling pathway (AID 720691; active = well fitted activation curve with a large enough effect in the signal ratio in the repeat runs, not every such curve was filed as active; the % refers to the signal ratio)
Glucocorticoid receptor (Homo sapiens), sequence (P04150 whole entry, looked up): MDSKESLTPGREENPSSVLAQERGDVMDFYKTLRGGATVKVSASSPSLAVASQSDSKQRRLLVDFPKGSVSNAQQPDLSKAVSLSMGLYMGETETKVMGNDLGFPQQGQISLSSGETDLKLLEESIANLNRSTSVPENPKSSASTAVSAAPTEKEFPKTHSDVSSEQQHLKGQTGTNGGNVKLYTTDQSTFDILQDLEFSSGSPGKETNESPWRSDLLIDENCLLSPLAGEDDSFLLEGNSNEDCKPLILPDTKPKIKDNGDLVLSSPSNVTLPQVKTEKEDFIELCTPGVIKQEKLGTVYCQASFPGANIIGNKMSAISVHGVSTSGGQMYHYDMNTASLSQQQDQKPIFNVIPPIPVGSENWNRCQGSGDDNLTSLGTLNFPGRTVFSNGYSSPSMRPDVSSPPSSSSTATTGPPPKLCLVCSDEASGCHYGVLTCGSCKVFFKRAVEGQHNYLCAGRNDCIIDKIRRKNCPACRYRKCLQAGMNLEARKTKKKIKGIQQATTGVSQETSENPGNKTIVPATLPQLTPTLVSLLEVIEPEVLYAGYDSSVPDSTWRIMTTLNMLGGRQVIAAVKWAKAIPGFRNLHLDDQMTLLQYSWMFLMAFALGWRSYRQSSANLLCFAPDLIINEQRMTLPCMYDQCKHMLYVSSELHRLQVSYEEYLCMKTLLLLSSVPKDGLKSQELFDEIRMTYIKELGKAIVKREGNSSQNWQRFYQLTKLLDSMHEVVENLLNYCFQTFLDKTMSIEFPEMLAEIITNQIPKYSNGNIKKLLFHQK
Method in brief: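 HeLa GR-bla reporter line; cells pre-incubated 4 h, compound in DMSO 18 h at 37 C; LiveBLAzer B/G FRET substrate 2 h RT; fluorescence intensity read-out.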

[10] = target: Glucocorticoid receptor (Homo sapiens) (UniProt P04150); assay: qHTS assay to identify small molecule antagonists of the glucocorticoid receptor (GR) signaling pathway (AID 720692; active = well fitted inhibition curve with a large enough effect in the signal ratio in the repeat runs, not every such curve was filed as active; the % refers to the signal ratio; note: potency is the fitted concentration of half-maximal effect)
Method in brief: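 Read-out: beta-lactamase FRET substrate fluorescence, 2 h at room temperature, in HeLa cells stably carrying a GRE-driven bla reporter. Compounds were co-incubated with 5 nM dexamethasone agonist (final) for 18 h at 37 C.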

Row | SMILES | outcome [1] | outcome [2] | outcome [3] | outcome [4] | outcome [5] | outcome [6] | outcome [7] | outcome [8] | outcome [9] | Potency [10]
1 | COC(=O)c1ccccc1S(=O)(=O)NC(=O)Nc1nc(C)cc(C)n1 | inactive | inactive | inactive | inactive | inactive | inactive | inactive | inactive | inactive | inactive
2 | CN/C(=N\[N+](=O)[O-])NCC1CCOC1 (stereo not given) | inactive | inactive | inactive | inactive | inactive | inactive | inactive | inactive | inactive | inactive
3 | CCOC(=O)/C=C(C)/C=C/C[C@@H](C)CCCC(C)C | inactive | inactive | inactive | inactive | inactive | inactive | inactive | inactive | inactive | inactive
4 | O=CNC(N1CCN(C(NC=O)C(Cl)(Cl)Cl)CC1)C(Cl)(Cl)Cl (stereo not given) | inactive | inactive | inactive | inactive | inactive | inactive | inactive | inactive | inactive | inactive
5 | C=CCC1=C(C)[C@@H](OC(=O)[C@@H]2[C@@H](C=C(C)C)C2(C)C)CC1=O | inactive | inactive | inactive | inactive | inactive | inactive | inactive | inactive | inactive | 49 µM (active)
6 | N#CCBr | inactive | inactive | inactive | inactive | inactive | inactive | inactive | inactive | inactive | inactive
7 | Cc1cc(C)c(C(=O)P(=O)(C(=O)c2c(C)cc(C)cc2C)c2ccccc2)c(C)c1 | inactive | inactive | inactive | inactive | inactive | inactive | inactive | inactive | inactive | inactive
8 | CCC#N | inactive | inactive | inactive | inactive | inactive | inactive | inactive | inactive | inactive | inactive
9 | Nc1cc(Cl)ccc1O | inactive | inactive | inactive | inactive | inactive | inactive | inactive | inactive | inactive | inactive
10 | C=CC1CC=CCC1 (stereo not given) | inactive | inactive | inactive | inactive | inactive | inactive | inactive | inactive | inactive | inactive
11 | O=c1oc2ccccc2c(O)c1C1CCCc2ccccc21 (stereo not given) | inactive | inactive | inactive | inactive | inactive | inactive | inactive | inactive | inactive | inactive
12 | O=[N+]([O-])c1cccc2c([N+](=O)[O-])cccc12 | inactive | inactive | inactive | inactive | inactive | inactive | inactive | inactive | inactive | inactive
13 | CCN(Cc1ccc(Cl)nc1)/C(=C/[N+](=O)[O-])NC | inactive | inactive | inactive | inactive | inactive | inactive | inactive | inactive | inactive | inactive
14 | CCCCOC(=O)c1ccccc1N | inactive | inactive | inactive | inactive | inactive | inactive | inactive | inactive | inactive | inactive
15 | c1coc(-c2nc3ccccc3[nH]2)c1 | inactive | inactive | inactive | inactive | inactive | inactive | inactive | inactive | inactive | inactive
16 | N#CC(O)c1ccccc1 (stereo not given) | inactive | inactive | inactive | inactive | inactive | inactive | inactive | inactive | inactive | inactive
17 | c1cc[c]([Hg][c]2ccccc2)cc1 | inactive | inactive | inactive | inactive | inactive | inactive | inactive | inactive | inactive | 0.347 µM (active)
18 | Nc1n[nH]c(N)n1 | inactive | inactive | inactive | inactive | inactive | inactive | inactive | inactive | inactive | inactive
19 | CCN(CC)C(=O)[C@@H]1C=C2c3cccc4[nH]cc(c34)C[C@H]2N(C)C1 | inactive | inactive | inactive | inactive | inactive | inactive | inactive | inactive | inactive | inactive
20 | CN(N=O)C(N)=O | inactive | inactive | inactive | inactive | inactive | inactive | inactive | inactive | inactive | inactive
21 | CC(C)COP(=O)(OCC(C)C)OCC(C)C | inactive | inactive | inactive | inactive | inactive | inactive | inactive | inactive | inactive | inactive
22 | [Cl][Sn]([Cl])([Cl])[Cl] | inactive | inactive | inactive | inactive | inactive | inactive | inactive | inactive | inactive | inactive
